Screens deposited in PubChem BioAssay by National Center for Advancing Translational Sciences (NCATS).
In the library only some 5.7% were active in any assay of this set; here they are far more common.
DRD3 agonist = qHTS of D3 Dopamine Receptor Agonist: qHTS. hit rate 0.58% among 410,000. D3R DiscoveRx beta-arrestin cells, luminescence, 90 min. D(3) dopamine receptor (Homo sapiens), P35462. max activation, %; in the data active = max activation above about 30%; note: 0% is about no effect
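Agonist-mode cell screen: cells plated at 1500/well and incubated overnight at 37 °C, then exposed to library compounds for 90 min at 37 °C. Detection reagent was added for 30–60 min at room temperature, and luminescence was read.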
GLP-1R agonist = qHTS of GLP-1 Receptor Agonists; Glucagon-like peptide 1 receptor (Homo sapiens), P43220; HEK293 GLP-1R CRE-luciferase, luminescence, 4-6 h; cells express a hypersensitive GLP-1R form; Potency, µM (top dose mostly 45.6 µM), without a hit: at the highest dose activation, hits mostly activators; hit rate 0.007% among 380,000; AID 624172, 2012; note: potency is the fitted concentration of half-maximal effect; % of control where 0% means no effect
Target sequence (P43220 whole entry, looked up): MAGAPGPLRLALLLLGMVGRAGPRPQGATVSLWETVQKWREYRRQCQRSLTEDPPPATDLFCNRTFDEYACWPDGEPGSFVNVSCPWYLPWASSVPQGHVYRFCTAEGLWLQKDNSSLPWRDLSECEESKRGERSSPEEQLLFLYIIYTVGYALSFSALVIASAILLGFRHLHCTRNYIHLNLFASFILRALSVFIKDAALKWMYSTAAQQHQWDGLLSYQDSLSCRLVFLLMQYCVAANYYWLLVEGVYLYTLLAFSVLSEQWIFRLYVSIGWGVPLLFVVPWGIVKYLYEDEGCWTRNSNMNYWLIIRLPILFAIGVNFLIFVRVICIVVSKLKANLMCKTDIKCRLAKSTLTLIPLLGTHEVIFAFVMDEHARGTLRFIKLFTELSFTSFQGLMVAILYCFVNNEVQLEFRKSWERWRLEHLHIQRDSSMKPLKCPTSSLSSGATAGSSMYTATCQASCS
ClpP mod = qHTS Assay for Activators of ClpP | ATP-dependent Clp protease proteolytic subunit (Bacillus subtilis (strain 168)), P80244 | purified B. subtilis ClpP, FRET peptide cleavage, 20 min | Potency, µM (series often up to 57.5 µM), without a hit: at the highest dose activity change, negative = active | hit rate 1.9% among 340,000 | AID 651965, 2013; active = well fitted falling curve with a large enough effect; inconclusive = small, poorly fitted or top-dose-only effect; inactive = no such curve, though single readings can be large or run the other way; note: potency is the fitted concentration of half-maximal effect; the source files actives as falling curves though it sought activators and does not explain the sign; nearly all actives have a fitted effect of over 65% in size
Target sequence (P80244 whole entry, looked up): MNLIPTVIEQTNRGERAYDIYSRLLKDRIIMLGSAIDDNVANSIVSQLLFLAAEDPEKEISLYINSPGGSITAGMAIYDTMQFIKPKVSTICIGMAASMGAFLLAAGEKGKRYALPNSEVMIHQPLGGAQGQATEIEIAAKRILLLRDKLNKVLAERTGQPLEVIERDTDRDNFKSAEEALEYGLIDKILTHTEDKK
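ClpP 10 microg/mL final, pH 8 Tris/KCl buffer with BSA, glycerol, Tween-20; compound pinned in; FRET-FV substrate; RT 20 min; Ex320/Em430; ΔFRET vs ADEP 5.8 microM, DMSO, no enzyme.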
D3 antag = qHTS of D3 Dopamine Receptor Antagonist: qHTS; D3R cells, DiscoveRx beta-arrestin luminescence, antagonist mode; hits give low values; max response, negative = inhibition, %; D(3) dopamine receptor (Homo sapiens), P35462; hit rate 2.5% among 360,000; AID 652054, 2013; in the data active = max response below about -50%; inconclusive = no clear call, values can overlap the other calls; note: % is set by controls: 0 for no effect and ±100 for the full control effect
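Cells plated overnight at 1500 cells/well, then exposed to library compounds with dopamine controls for 90 minutes at 37 degrees C. DiscoveRx reagent added for 30–60 minutes at room temperature; luminescence read, quantitative HTS format.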
GLP-1R inv ag = qHTS of GLP-1 Receptor Inverse Agonists (Inhibition Mode); hit rate 1.6% among 410,000; Potency, µM (highest dose often 38.3 µM), for the others: at the highest dose activity change, negative = inhibition, actives largely listed as inhibitors; HEK293 GLP-1R CRE-luciferase, luminescence, 24 h; GLP-1R form is constitutively active; Glucagon-like peptide 1 receptor (Homo sapiens), P43220; note: potency is the fitted concentration of half-maximal effect; % is set by controls: 0 for no effect and ±100 for the full control effect; nearly all actives have a fitted effect of over 55% in size
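Seeding at 200 cells/uL, 12 h culture, 24 hr compound treatment, then luciferase reagent and a luminescence read; cells are HEK293 stably expressing a constitutively active GLP-1R plus cAMP-responsive luciferase.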
GLP1R cytotox = qHTS of GLP-1 Receptor Inverse Agonists: Cytotox Screen; AID 624418, 2012; Potency, µM (doses to about 38.3 µM), for the others: at the highest dose activity change, negative = inhibition, actives largely listed as inhibitors; hit rate 0.13% among 410,000; HEK293 cAMP-luciferase reporter cells, luminescence, 24 h;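 note: loss of luciferase light is scored as toxicity; potency is the fitted concentration of half-maximal effect; % is set by controls: 0 for no effect and ±100 for the full control effect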
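Quantitative HTS format, 1536 wells, 200 cells/uL seeded. Compounds: 23 nL, 24 h, 37 °C. Detection: luciferase reagent, luminescence at 12 min RT; decreased signal taken as cytotoxic.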
Active calls of the source: *; u = inconclusive; x = not tested or not shown; [ ] = dose if it differs, or a comment. Unless noted, calls come from the whole dose curve; as a rule, active = well fitted curve in the direction sought with a large enough effect; inconclusive = small, poorly fitted or top-dose-only effect, or another doubt; inactive = no such curve, though single readings can be large; an effect the other way counts as inactive or inconclusive.

SMILES	DRD3 agonist	GLP-1R agonist	ClpP mod	D3 antag	GLP-1R inv ag	GLP1R cytotox
O=C(c1nc2nc(-c3ccccc3)cc(C(F)(F)F)n2n1)N1CCOCC1	1.3	-3.0%	28.2µM*	-15.4	10.9%	16.0%
CCOC(=O)N1CCN(C(=O)Cc2ccc(C)cc2)CC1	1.4	-6.4%	-1.8%	-57.7*	4.7%	8.7%
O=C(O)c1ccc(NC(=O)c2cn(-c3ccccc3)nc2-c2cccc(Cl)c2)cc1	36.1*	-3.2%	x	36.3	u	-7.6%
O=C(CSc1nnc(NC(=O)c2ccc3c(c2)OCO3)s1)NCc1ccco1	2.2	-38.9%	4.47µM*	-5.8	1.5%[0.307 µM]	5.8%[0.307 µM]
COc1cnc(-c2ccccn2)nc1Sc1cccc(Cl)c1	-5.4	-7.7%	-7.6%	-70.7*	u	u
CCOc1nc(C)ccc1-c1noc(-c2ccccc2OC)n1	-2.1	17.2%	u	7.7	4.0%	-9.4%
COc1ccc2c(Sc3ccccc3)c(C(=O)NCC(C)c3ccccc3)[nH]c2c1 (configuration not stated)	1.8	x	-9.1%	x	5.2%	-1.2%
O=C(O)CCC(=O)Nc1ccc(-n2ccc(C(F)(F)F)n2)cc1	2.7	8.8%	x	1.4	5.1%	-6.6%
COc1ccc(C(=O)NC(=S)N2CCN(c3ccccc3OC)CC2)cc1	-3.9	2.2%	x	-16.2	u	4.47µM*
O=C(OCn1ncc(Cl)c(Cl)c1=O)c1cccc(C(F)(F)F)c1	-5.8	-17.0%	2.0%	-70.6*	u	u
Cc1cccc(C2(c3cccc(C)c3)CC2C(=O)Nc2ccc([N+](=O)[O-])cc2O)c1 (configuration not stated)	-10.5	-5.1%	1.4%	-69.5*	2.51µM*	u
Cc1[nH]nc2c1C(c1ccccc1)C1=C(CC(C)(C)CC1=O)N2 (configuration not stated)	-1.5	2.1%	28.2µM*	-22.3	-0.2%	-11.5%
Cc1ccc(NC(=O)CN(c2cc(C)cc(C)c2)S(=O)(=O)c2c(C)noc2C)nc1	4.6	1.6%	-0.3%	14.9	u	-25.2%
CC(C)(Cc1ccc(O)cc1)NC(=O)SCc1ccccc1	-8.1	12.8%	-0.4%	-3.0	12.6µM*	3.0%
O=[N+]([O-])c1ccc(C2Nc3cccc4cccc(c34)N2)cc1	1.8	-24.8%	-1.1%	u	0.2%	-14.2%
COc1ccccc1N1CCN(Cc2ccc(C(=O)O)cc2)CC1	-16.0	-3.7%	x	-20.6	15.7%	-7.3%
Cn1cccc1-c1nc2ccccc2n1Cc1ccccc1	-0.7	5.5%	28.2µM*	-53.9*	u	-11.4%
O=C(/C=C/Nc1ccccc1Br)c1ccccn1	-3.2	-21.5%	-0.9%	-26.3	2µM*	-3.0%
O=[N+]([O-])c1cc(S(=O)(=O)Oc2ccccc2)ccc1Cl	-17.9	-23.6%	35.5µM*	8.2	u	u
CCOC(=O)N1CCN(C(=O)Nc2ccc3nc(C)c(C)nc3c2)CC1	-1.7	0.3%	28.2µM*	2.3	1.4%	65.4%
NC(CSS(=O)(=O)O)=NCCC12CC3CC(CC(O)(C3)C1)C2	1.4	-5.0%	-0.4%	-20.8	5.2%	-2.5%
O=C(Cc1ccccc1)Nc1nnc(-c2ccco2)s1	-4.3	-44.6%	-29.1%	-18.7	13.9%	3.5%
c1ccc2c3c([nH]c2c1)-c1[nH]ncc1CC3	2.9	0.2%	12.6µM*	-23.7	9.5%	2.1%
CCOC(=O)c1sc(C)c2c1NC(C)(c1ccccc1)NC2=O (configuration not stated)	-4.3	12.4%	31.6µM*	-1.7	-7.5%	60.3%
COc1ccc(S(=O)(=O)N2CCN(C(=O)c3ccccc3Cc3ccccc3)CC2)cc1OC	-3.0	-2.4%	-1.3%	-23.7	15.0%	25.6%
SMILES	DRD3 agonist	GLP-1R agonist	ClpP mod	D3 antag	GLP-1R inv ag	GLP1R cytotox
Cc1cc(C)c(NC(=O)CCCN2CCOCC2)c(C)c1	1.0	6.3%	-3.3%	-9.9	0.7%	27.4%
CC1=CCC(C(C)(C)O)CC1 (configuration not stated)	-12.0	5.5%	x	x	x	x
c1ccc(N2CCN(Cc3cnc(N4CCOCC4)s3)CC2)cc1	-9.6	5.2%	x	u	u	u
Cc1ccc(/C=C2\OC(=O)c3ccccc32)cc1	-2.5	-16.5%	28.2µM*	42.3	7.6%	9.3%
COc1ccccc1NC(=O)c1ncn(-c2ccccc2)n1	1.2	x	-16.0%	x	12.6%	4.4%
COC(=O)c1ccc2c(=O)n(CCCCCC(=O)O)c(=O)[nH]c2c1	-18.1	-1.6%	28.2µM*	-16.5	1.5%	-2.4%
CCc1ccc(NC(=O)Cn2cc(S(=O)(=O)c3ccc(F)cc3)c(=O)c3cc(OC)ccc32)cc1	0.7	0.7%	-16.6%	x	2.1%	4.3%
O=C(NCc1ccco1)c1ccc2c(c1)N(Cc1ccc(Cl)cc1)C(=O)c1ccccc1S2(=O)=O	1.1	-4.7%	-17.4%	x	-25.8%	-11.8%
CCN(CC)CCN=c1c(C)nc(C#N)c(N)n1O	-7.1	-2.0%	4.2%	-10.5	11.0%	10.5%
CCC(=O)Nc1cccc(-c2nnc(SCC(=O)NCc3ccco3)n2C)c1	-10.4	-1.9%	-2.2%	4.7	0.6%	-6.9%
COC(=O)c1ccc(NC(=O)c2c(-c3ccccc3)c(-c3ccccc3)nn(C)c2=O)cc1	10.2	x	-0.5%	x	15.7%	0.4%
O=C1CC(c2cccc(Cl)c2)CC(O)=C1C=NCCCO (configuration not stated)	-6.2	-7.7%	0.2%	-89.7*	-17.1%	-11.9%
CC(C)=CCOc1ccc([C@@H]2COc3c(ccc4c3C=CC(C)(C)O4)C2)c(O)c1	20.2	-2.6%	-1.7%	17.9	10µM*	u
CCn1nc(NC(=O)C(C)(C)C)c2cc3cccc(C)c3nc21	5.9	6.4%	-11.8%	7.8	10µM*	186.7%
COc1ccc2oc(C(=O)OC/C(O)=C(\C#N)c3nc4ccccc4[nH]3)c(C)c2c1	4.0	-1.8%	-13.5%	-21.3	9.1%	-2.5%
Cc1ccc(C(=O)Nc2ccon2)cc1S(=O)(=O)N1CCOCC1	32.3*	-3.5%	1.1%	15.0	0.0%	-10.2%
